Assay results published in PubChem BioAssay AID720504 (National Center for Advancing Translational Sciences (NCATS), 2013).
In all, about 360,000 compounds went through this assay and about 10,000 (2.8%) were called active. Inconclusive results (about 4%) are left out. What follows is part of a selection rich in actives, with near analogues and random picks from the rest. Values without a mark were called inactive. The call rests on the fitted dose curve; in most records, active means well fitted inhibition curve with a large enough effect; inconclusive means small, poorly fitted or top-dose-only effect; inactive means flat fitted curve, though single readings scatter.
Further: nearly all actives have a fitted effect of over 65% in size.
On the % scale 0 is the no-effect control and ±100 the full control effect; potency means the concentration at half of the fitted maximal effect.
Wherever max response, negative = inhibition is given: series mostly up to about 57 µM.

What follows are compounds tested against Serine/threonine-protein kinase PLK1 (Homo sapiens) (UniProt P53350) (assay: qHTS for Inhibitors of PLK1-PDB (polo-like kinase 1 - polo-box domain): Primary Screen). Conditions: Plk1 PBD binding of FITC phosphopeptide, fluorescence polarization.
Sequence of Serine/threonine-protein kinase PLK1 (Homo sapiens) (P53350 whole entry, looked up, the tested form may be a part): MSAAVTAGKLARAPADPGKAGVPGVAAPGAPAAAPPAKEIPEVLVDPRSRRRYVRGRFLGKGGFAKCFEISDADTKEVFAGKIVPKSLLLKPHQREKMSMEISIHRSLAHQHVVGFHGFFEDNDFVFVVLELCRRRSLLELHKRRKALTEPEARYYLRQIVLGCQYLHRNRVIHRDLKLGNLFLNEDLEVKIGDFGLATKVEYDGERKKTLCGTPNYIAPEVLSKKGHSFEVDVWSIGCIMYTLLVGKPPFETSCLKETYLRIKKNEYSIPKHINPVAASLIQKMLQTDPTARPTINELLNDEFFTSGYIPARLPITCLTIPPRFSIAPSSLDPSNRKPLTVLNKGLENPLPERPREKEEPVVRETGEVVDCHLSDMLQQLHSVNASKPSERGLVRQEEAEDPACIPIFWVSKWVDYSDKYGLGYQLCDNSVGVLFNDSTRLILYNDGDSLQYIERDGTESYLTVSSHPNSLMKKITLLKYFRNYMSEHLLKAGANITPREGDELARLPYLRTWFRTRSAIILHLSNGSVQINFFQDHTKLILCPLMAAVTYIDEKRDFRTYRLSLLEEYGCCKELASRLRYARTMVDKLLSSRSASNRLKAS
For `CC1(C(=O)Nc2cccc3cccnc23)CCN1C(=O)CCC1CCCC1` (centres undefined), the max response, negative = inhibition was 0.774%.
`Cc1nn(C(C)C(=O)NCCC2=CCCCC2)c(=O)c2nn(-c3ccccc3)c(C)c12` (centres undefined) gave a max response, negative = inhibition of -7.54%.
With `CNc1cc(-c2c(OC)cccc2OC)ncn1` the max response, negative = inhibition was -6.78%.
`O=C(CSc1nc2cccc(F)c2c(=O)n1-c1ccccc1)Nc1ccc2c(c1)CCC2` showed a max response, negative = inhibition of -2.85%.
`CC(C)(C)NC(=O)C(CCc1ccccc1)n1c(=O)c(-c2ccccc2)nc2ccccc21` (centres undefined) showed a max response, negative = inhibition of -22.7%.
Compound `CCCNC(=O)C1(C)CCCN(Cc2c(C)nn(-c3ccccc3)c2C)C1` (centres undefined) has a max response, negative = inhibition of 2.73%.
With `Cc1ccc(C=O)c([B-](F)(F)F)c1` the max response, negative = inhibition was -2.89%.
For `CCc1cc(=O)oc2c(C)c(OCC(=O)NCCN3CCOCC3)ccc12`, the Potency was 21.2 µM (active).
`COC(=O)[C@]12CCCCC=C1N(Cc1ccc(Cl)cc1Cl)C(=O)[C@H](CC(=O)NCc1cccc3ccccc13)C2` showed a max response, negative = inhibition of -11%.
In the case of `COc1cc(/C=C/C(=O)OCC(=O)N2CCOCC2)ccc1OCC#N`, the Potency is reported as 26.7 µM (active).
Work on `O=C(CSc1nc2ccccc2c(=O)[nH]1)Nc1nc(-c2ccc(Br)cc2)cs1` yielded a max response, negative = inhibition of -29%.
Compound `CCN1/C(=C\c2ccc3ccccc3[n+]2CC)Sc2cc(C)ccc21` has a max response, negative = inhibition of 18.1%.
`O=[N+]([O-])c1ccc(CN2CC(N3CC=CC3)CS2(=O)=O)cc1` (centres undefined) was tested, and the max response, negative = inhibition was -4.83%.
`Clc1ccccc1Nc1nc(NCc2cccs2)nc2ccsc12` gave a max response, negative = inhibition of 0.746%.
Compound `CCCNC(=O)C[C@@H]1CC[C@@H]2[C@H](COC[C@H](O)CN2C(=O)c2cc(Cl)cc(Cl)c2)O1` has a max response, negative = inhibition of -0.764%.
For `CC(=O)NC(c1cccc(F)c1)c1nc(-c2cccc(F)c2)cs1` (centres undefined), the max response, negative = inhibition was -0.575%.
Work on `CCOc1ccc(/C=N/NC(=O)CSc2ccccn2)cc1O` yielded a max response, negative = inhibition of -2.2%.
With `CCCn1c(SCC(=O)c2ccc3c(c2)OCCO3)nnc1C(C)C` the Potency was 2.99 µM (active).
`Cc1ccc(CS(=O)(=O)c2ncc(Cl)c(C(=O)Nc3nnc(C)s3)n2)cc1` showed a max response, negative = inhibition of -16.3%.
Compound `Cc1cc(C(F)(F)F)nc(SCC(=O)Nc2nccs2)n1` has a max response, negative = inhibition of -4.23%.
Work on `C[C@H]1CN([C@@H](C)CO)C(=O)CCCn2cc(nn2)CO[C@@H]1CN(C)S(=O)(=O)c1cccs1` yielded a max response, negative = inhibition of -15.8%.
Compound `COc1cccc2cc(-c3cc(=O)oc4cc(C)c(O)cc34)oc12` has a max response, negative = inhibition of -14.5%.
`O=C(NCc1cccnc1)c1cc(C2CCCCN2C(=O)CCc2ccccc2)on1` (centres undefined) was tested, and the max response, negative = inhibition was -11.3%.
Work on `C/C(Cn1nnc2ccccc21)=N\OC(=O)c1cc(F)c(F)cc1Cl` yielded a max response, negative = inhibition of -15%.
`Cc1cn(C2C=CC(CO)O2)c(=O)[nH]c1=O` (centres undefined) was tested, and the Potency was 29.9 µM (active).
Work on `CC(=O)N1CCc2c(sc(NC(=O)CCS(=O)(=O)c3ccccc3)c2C#N)C1` yielded a max response, negative = inhibition of -11.3%.
Work on `COC(=O)c1ccc(NC(=S)NN2CCOCC2)cc1` yielded a max response, negative = inhibition of -1.75%.
Work on `COc1ccc(CN2C(=O)C(CC(=O)NCCN3CCOCC3)CC(C(=O)N(C(C)C)C(C)C)=C2C)cc1` (centres undefined) yielded a max response, negative = inhibition of 4.68%.
With `O=C(NCc1cccnc1)Nc1ccccc1F` the max response, negative = inhibition was -0.233%.
In the case of `C1=C(CCNc2ncnc3c2cnn3-c2ccccc2)CCCC1`, the Potency is reported as 3.36 µM (active).
For `O=c1[nH]c2ccccc2n2c(-c3ccccc3)nnc12`, the Potency was 0.947 µM (active).
`COC(=O)C(NS(=O)(=O)c1ccc(F)cc1)c1ccccc1` (centres undefined) was tested, and the max response, negative = inhibition was -18.8%.
For `COc1cc(/C=N/NC(=S)Nc2cccnc2)cc(OC)c1O`, the max response, negative = inhibition was -21%.
With `Cc1ccc(C(=O)c2c(NC(=O)c3ccccc3)sc(C)c2C)cc1` the Potency was 11.9 µM (active).
`COc1ccc(-n2cc(-c3ccccc3)c3c(=S)nc[nH]c32)cc1` was tested, and the max response, negative = inhibition was -12.3%.
`CCn1c(/C=N/NC(=O)c2ccc(OC)cc2)nc2ccccc21` showed a max response, negative = inhibition of 1.71%.
In the case of `Cc1ccc(SCC(=O)N2CCN(c3ccc(F)cc3)CC2)cc1`, the max response, negative = inhibition is reported as 4.7%.
Compound `CC(=O)Nc1nc(N(C)C)nc(N(C)C)n1` has a max response, negative = inhibition of 6.17%.
For `N#Cc1ccccc1-n1c(N)c(C(=O)N2CCCC2)sc1=S`, the Potency was 4.23 µM (active).
For `CC(C)(C)c1cc(CN2CCN(CCC#N)CC2)cc(C(C)(C)C)c1O`, the Potency was 8.44 µM (active).
For `CN1C(=O)C(CC(=O)Nc2ccccc2)S/C1=N/c1nccs1` (centres undefined), the Potency was 26.7 µM (active).
For `CCN(CC)CCn1c2c(c(SCC(=O)Nc3nc4ccccc4s3)nc1=O)CCCC2`, the max response, negative = inhibition was -2.27%.
`Cc1ccc(NC(=O)COC(=O)CN2CCSC2=O)cc1F` was tested, and the max response, negative = inhibition was 3.55%.
For `Cc1ccc(-n2c(SCC(=O)N/N=C/C=C/c3ccccc3[N+](=O)[O-])nc3ccccc3c2=O)cc1`, the max response, negative = inhibition was 1.55%.
Work on `O=C(Nc1ccc(N2CCOCC2)cc1)c1cccc2c(-c3ccc(F)c(F)c3)coc12` yielded a max response, negative = inhibition of -15%.
`CC1=C(C(=O)N(C)C)CC(CC(=O)NCCc2ccccn2)C(=O)N1CCC1=CCCCC1` (centres undefined) showed a max response, negative = inhibition of -5.19%.
In the case of `CC1=NN(c2ccc(Cl)c(C(=O)O)c2)C(=O)/C1=C/c1ccc(-c2ccccc2[N+](=O)[O-])o1`, the Potency is reported as 0.844 µM (active).
For `O=C(NC1CCN(C(=S)Nc2ccc(Cl)cc2)CC1)C1CCCCC1`, the max response, negative = inhibition was -11.1%.
`CC(C)C1CC2=C(C(=O)OC(C)(C)O2)C(c2ccc(F)cc2)O1` (centres undefined) gave a max response, negative = inhibition of 2.13%.
Work on `O=C(Nc1ccc(OCCO)cc1)c1csc([C@H]2C[C@H](O)[C@@H](CO)O2)n1` yielded a max response, negative = inhibition of -5.62%.
With `OC[C@@H]1CN(Cc2ccc(F)cc2)C[C@H](n2cnc3c(NC4CCCC4)ncnc32)O1` the max response, negative = inhibition was -5.68%.
With `O=C(/C=C/[C@H]1O[C@@H](n2cnc3c(NC(=O)c4ccccc4)ncnc32)[C@H](O)[C@@H]1O)NCc1ccccc1` the max response, negative = inhibition was -4.8%.
In the case of `CC1CCN(c2ccc3c(c2)S(=O)(=O)c2cc(C(=O)O)ccc2C3=O)CC1`, the max response, negative = inhibition is reported as 2.83%.
Work on `CCCCCCNC(=O)O[C@H]1CN(C(=O)OC(C)C)N(C(=O)OC(C)C)[C@@H]2CN(S(=O)(=O)c3ccc(C)cc3)C[C@]12O` yielded a max response, negative = inhibition of -12.5%.
